# Source: PubChem BioAssay (NCATS)
# Inconclusive results are not listed. Calls of active or inactive are those of the source. Unless noted, calls follow the shape of the dose curve; as a rule, active = well fitted cell-killing curve with a large enough effect; inconclusive = small, poorly fitted or top-dose-only effect, or effect the other way; inactive = no such curve, though single readings can be large or run the other way.
# Key:
# [1] = Quantitative High-Throughput drug screen in 47 multiple myeloma cell lines against the NCATS MIPE library collection: RPMI8226_ATCC cell viability assay (AID 1919871); also: nearly all actives have a fitted effect of over 30% in size; also: potency is read from the fitted curve at half-maximal effect
# Procedure, shortened: (§1)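 ATP-based luminescence (CellTiter-Glo, 5 min RT incubation) quantified surviving cells following two days' treatment with MIPE 4.0 agents at 37 °C, 5% CO2.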
# [2] = Quantitative High-Throughput drug screen in 47 multiple myeloma cell lines against the NCATS MIPE library collection: OPM2_DSMZ cell viability assay (AID 1919872); also: nearly all actives have a fitted effect of over 30% in size; also: potency is read from the fitted curve at half-maximal effect
# Procedure, shortened: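 CellTiter-Glo luminescence (ATP) after 48 h compound exposure, 37C/5% CO2; 500 cells/well; MIPE 4.0 approved/investigational drugs pinned in; DMSO = 100%, media only = 0% viability.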
# [3] = Quantitative High-Throughput drug screen in 47 multiple myeloma cell lines against the NCATS MIPE library collection: KMS11_JCRBsus cell viability assay (AID 1919873); also: nearly all actives have a fitted effect of over 50% in size; also: potency is read from the fitted curve at half-maximal effect
# Procedure, shortened: as §1
# [4] = Quantitative High-Throughput drug screen in 47 multiple myeloma cell lines against the NCATS MIPE library collection: KMS28BM_JCRB cell viability assay (AID 1919874); also: nearly all actives have a fitted effect of over 35% in size; also: potency is read from the fitted curve at half-maximal effect
# Procedure, shortened: as §1
# [5] = qHTS drug screen for cell cycle checkpoint inhibitors in PARPi-resistant BRCA-mutant ovarian cancer cell lines. (AID 1963452; calls by dose curve); conditions: PEO1/OlaR viability, CellTiter-Glo luminescence, 96 h, stronger effect = lower value
# Procedure, shortened: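 PEO1, PEO4 and PEO1/OlaR ovarian cancer cells, 600 per well, exposed 96 h at 37C to a dilution series. Viability read by CellTiter-Glo luminescence, normalized to DMSO and empty wells; activity summarized as Z-AUC.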
# [6] = qHTS for identification of novel therapeutic agents for treatment of microphthalmiaassociated transcription factor (MiT) renal cell carcinoma (RCC) (AID 1963991); conditions: CellTiter-Glo, 48 h, stronger effect = lower value
# Procedure, shortened: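 Three TFE3-fusion RCC lines (UOK109, UOK124, UOK145), 500 cells/well in complete medium, were treated with MIPE 4.0 compounds for 48 hours at 37 C. Viability was by CellTiter-Glo luminescence, normalized to DMSO (100%) and empty wells (0%); curves fitted over 11 concentrations.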
# [7] = measured here: PEO1 parental Z-AUC
# [8] = TFE3-RCC UOK109 viability, measured here: UOK109 Z-AUC
# [9] = TFE3-RCC viability, measured here: UOK124 Z-AUC
# [10] = TFE3-RCC viability, measured here: UOK145 Z-AUC
Structure (SMILES),Potency [1],Potency [2],Potency [3],Potency [4],Z-AUC [5],"Z-AUC [5, 7]",Z-AUC ([5]; measured here: PEO4 Z-AUC),"z-score [6, 8]","z-score [6, 9]","z-score [6, 10]"
CN1C[C@H]2c3ccccc3Oc3ccc(Cl)cc3[C@@H]2C1,inactive,,,,,,,,,
C[C@]12CCC3c4ccc(O)cc4CCC3C1CCC2=O (some centres undefined),20.9 µM (active),inactive,26.4 µM (active),20.9 µM (active),1.36 (inactive),0.945,1.78,,,
O=C1C[C@@H](c2ccc(O)cc2)Oc2cc(O)cc(O)c21,inactive,inactive,inactive,inactive,0.649 (inactive),1.18,1.28,0.38,0.851,0.18
O=C(O)[C@H]1O[C@H](Oc2cc3oc(-c4ccccc4)cc(=O)c3c(O)c2O)[C@H](O)[C@@H](O)[C@H]1O,4.69 µM (active),,,,,,,,,
c1cc(-c2sc(-c3ccncc3)c(-c3ccncc3)c2-c2ccncc2)ccn1,inactive,inactive,inactive,inactive,1.76 (inactive),1.54,1.03,,,
O=c1c(-c2ccc(O)cc2)coc2cc(OC3O[C@H](CO)[C@H](O)[C@H](O)[C@H]3O)cc(O)c12 (some centres undefined),16.6 µM (active),inactive,,,,,,,,
O=C(O)c1ccccc1C(=O)Nc1ccc(-c2ccccc2)cc1,inactive,inactive,inactive,inactive,1.24 (inactive),0.724,0.552,0.921,0.86,0.469
COc1ccc(-c2coc3cc(O)cc(O)c3c2=O)cc1,inactive,inactive,inactive,inactive,1.34 (inactive),0.911,1.85,,,
COc1ccc(C2Sc3ccccc3N(CCN(C)C)C(=O)C2OC(C)=O)cc1 (centres undefined),inactive,inactive,inactive,inactive,,,,,,
CN(C)C1CCN(C(=O)c2ccc(NC(=O)Nc3nc(N4CCOCC4)nc(N4CCOCC4)n3)cc2)CC1,0.0093 µM (active),0.0209 µM (active),,,,,,,,
Cn1c(N2CCCCS2(=O)=O)nc(C(=O)NCc2ccc(F)cc2)c(O)c1=O,inactive,inactive,,,,,,,,
O=C(O)c1cc(O)c2c(c1)C(=O)c1cccc(O)c1C2=O,42.9 µM (active),inactive,inactive,inactive,-0.369 (inactive),-0.852,-0.959,1.17,-0.187,1.5
NC(CO)(CO)CCc1ccc(Sc2cccc(OCc3ccccc3)c2)cc1Cl,23.5 µM (active),23.5 µM (active),7.43 µM (active),11.8 µM (active),0.362 (inactive),-0.197,-0.274,,,
CC(C)=CC[C@@H](O)C1=CC(=O)c2c(O)ccc(O)c2C1=O,1.87 µM (active),1.32 µM (active),1.18 µM (active),0.833 µM (active),-0.228 (inactive),-0.402,-0.229,,,
N#C[C@H]1C[C@H]2C[C@@H]2N1C(=O)[C@@H](N)C12CC3CC(CC(O)(C3)C1)C2,inactive,inactive,,,,,,,,
N[C@@]1(C(=O)O)CS(=O)(=O)[C@H]2[C@H](C(=O)O)[C@H]21,inactive,inactive,inactive,inactive,-0.18 (inactive),0.223,0.235,,,
CON=C(C(=O)N[C@@H]1C(=O)N2C(C(=O)OCOC(=O)C(C)(C)C)=C(C=Cc3scnc3C)CS[C@H]12)c1csc(N)n1,inactive,inactive,inactive,inactive,,,,,,
NS(=O)(=O)c1cccc2c1C(=O)c1cccc(O)c1C2=O,0.833 µM (active),2.64 µM (active),0.105 µM (active),0.469 µM (active),-1.32 (inactive),-1.19,-1.74,,,
Cc1c(O)cccc1C(=O)N[C@@H](CSc1ccccc1)[C@H](O)CN1C[C@H]2CCCC[C@@H]2C[C@@H]1C(=O)NC(C)(C)C,18.7 µM (active),26.4 µM (active),18.7 µM (active),20.9 µM (active),,,,,,
O=C(CCCCCCC(=O)Nc1ccccc1)NO,4.69 µM (active),4.69 µM (active),2.64 µM (active),2.09 µM (active),-0.11 (inactive),-0.486,-0.541,,,
CC1(C)CCC[C@@]2(C)[C@@H]1CC[C@@]1(C)OC(=O)C[C@H]21,2.09 µM (active),inactive,,,,,,,,
CC[C@@]1(O)C[C@H](O[C@H]2C[C@H](N(C)C)[C@H](O[C@H]3C[C@H](O)[C@H](O[C@H]4CCC(=O)[C@H](C)O4)[C@H](C)O3)[C@H](C)O2)c2c(cc3c(c2O)C(=O)c2c(O)cccc2C3=O)[C@@H]1C(=O)OC,0.296 µM (active),4.18 µM (active),0.166 µM (active),0.132 µM (active),-0.814 (inactive),-0.555,-0.946,,,
CCc1ccc(OCc2ccccc2C(=O)Nc2ccc3nc(C)cc(N)c3c2)cc1,6.62 µM (active),9.35 µM (active),1.48 µM (active),1.18 µM (active),-0.061 (inactive),-0.206,-0.159,,,
CN1[C@@H]2CCC[C@@H]1CC(NC(=O)c1nn(C)c3ccccc13)C2 (some centres undefined),inactive,inactive,inactive,inactive,-0.105 (inactive),-0.292,0.149,0.506,0.637,0.0896
